# PLK1 inh: inhibitors of human PLK1 kinase; P53350; recombinant PLK1 kinase, TR-FRET peptide phosphorylation; inhibition, % at 10 µM; hit rate 0.53% among 97,000;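 active = inhibition of 50% or more in the single-concentration screen; inactive = inhibition below 50%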
# IL1B cytotox: toxic to HUVEC cells under IL-1B stimulation | hit rate 0.41% among 94,000 | HUVEC cell count loss, Hoechst imaging, IL-1B stimulated | cell count reduction, % at 2 µM;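 active = cell count reduction more than 3 SD above the screen-wide mean, cut at about 70% in these data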
# Pyk2 oligo antag: Pyk2 (human) oligomerization antagonism | Q14289 | Q293 cells, Pyk2 FERM NanoBiT luminescence; active compounds read low | z-score (the deposit names both 25 µM and 10 µM) | hit rate 0.83% among 99,000;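 active = Z-score of -3 or lower, scaled per plate to the spread of control and sample wells; inactive = z-score above -3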;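 also: negative z-score means lost luminescence so less FERM oligomerization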
# Plk1 PBD FP: blocks phosphopeptide binding to human Plk1 polo box domain; P53350; Plk1 PBD phosphopeptide binding, fluorescence polarization; inhibition, %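 (tested at about 20 µM)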; hit rate 0.13% among 97,000; AID 693; in the data active = inhibition above about 34%, passing the limit was not always enough
# IL1B NFkB inh: blocks IL-1B driven NFkB nuclear translocation in HUVEC cells; HUVEC IL-1B NFkB p65 nuclear translocation imaging; inhibition, % at 2 µM; hit rate 0.43% among 94,000; AID 796;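 active = inhibition above about 30% together with a positive call from visual inspection of the well image, limit read from the data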;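 also: nuclear over cytoplasmic p65 intensity ratio measured by imaging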
# NFkB transloc pot: enhances IL-1B driven NFkB nuclear translocation; HUVEC IL-1B NFkB p65 nuclear translocation imaging; activation, % at 2 µM; hit rate 0.3% among 94,000; AID 819;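 active = activation above 40%, about the mean plus 3 SD, also judged a hit on visual image review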;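 also: percent activation is computed from the nuclear over cytoplasmic p65 intensity ratio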
# Hits are given with their value; . = inactive; ? = inconclusive; / = no result given. Only some compounds are listed: those with a hit (about 2.2% of all), similar ones and a draw of the others.
SMILES,PLK1 inh,IL1B cytotox,Pyk2 oligo antag,Plk1 PBD FP,IL1B NFkB inh,NFkB transloc pot
O=S(=O)(Nc1ccc(Cc2ccncc2)cc1)c1ccc(Cl)c(Cl)c1,.,.,-3,.,.,.
Cc1cc(NC(=O)c2nn3cccnc3c2Cl)no1,.,.,.,.,.,.
Cc1cc(C(=O)CN2C(=O)c3cccc(N)c3C2=O)c(C)n1Cc1cccs1,.,.,.,.,.,.
Nc1nc(OCC(F)(F)F)cc(Oc2ccccc2F)n1,.,.,-3.8,.,.,.
CCC(=O)Nc1nc2c(OC)ccc(OC)c2s1,.,.,/,.,.,.
COC(=O)CSc1nnc(-c2ccncc2)o1,.,.,.,.,.,.
COc1ccc(C(=O)N2CCCCC2)cc1S(=O)(=O)Nc1cccc(C(=O)O)c1,.,.,.,.,.,.
CC(C)C(=O)Nc1nnc(CSCc2ccccc2F)s1,.,.,.,.,54,.
C=CCSC(=C(C#N)C#N)c1cc2c([nH]1)CCCC2,.,.,.,.,.,.
CCCCNC(=O)c1ccc(CNc2c(N3CCC(C(=O)OCC)CC3)c(=O)c2=O)cc1,.,/,.,.,/,/
CCOCc1cn(CC(=O)c2ccc(Cl)cc2)c(C)nc1=N,.,81,.,.,.,.
O=C1C=C(NCc2ccco2)CC(c2ccc(Cl)cc2)C1 (configuration not stated),.,86,.,.,.,.
CN(c1ccccc1C(=O)N1CCN(c2ccccc2)CC1)S(C)(=O)=O,.,.,.,.,.,.
CCOC(=O)C1CCN(C(=O)c2ccc(Cl)c(Cl)c2)CC1,.,93.5,.,.,99.0,.
Cc1ccc(C2CN(C)C3(C(=O)Nc4ccccc43)C23COc2ccccc2C3=O)cc1 (configuration not stated),.,.,-3.6,.,.,.
CC1CN(C(=O)c2scc3c2OCCO3)CC(C)O1 (configuration not stated),.,93,.,.,80,.
COc1ccc(Nc2nc(NCCO)nc(OC)n2)cc1,.,.,.,.,.,.
COc1cccc(C(=O)NC2=NCCS2)c1,.,.,.,.,.,.
CCOC(=O)Nc1oc2ccccc2c(=O)c1C,.,.,.,.,36,.
COc1ccc(N2CCN(C(c3ccccc3OC)c3nnnn3Cc3ccco3)CC2)cc1 (configuration not stated),.,.,-3.22,.,.,.
CC(C)(C)NC(=O)C(c1ccccn1)N(C(=O)C1CSC(=O)C1)c1ccc(F)cc1 (configuration not stated),.,.,.,.,.,.
CC(=O)c1ccc(Nc2nc(NCCO)nc(OC(C(F)(F)F)C(F)(F)F)n2)cc1,.,.,-3.3,.,.,.
COc1cc(S(=O)(=O)Nc2cccc(C(=O)O)c2)c(OC)cc1Cl,.,88,.,.,49,.
CCC(Sc1ccc2nnc(-c3ccc(F)cc3)n2n1)C(=O)OC (configuration not stated),.,82,.,.,.,.
O=C(COC(=O)c1ccc(Cl)c(S(=O)(=O)N2CCCC2)c1)NC1CCCC1,.,.,.,.,.,.
SMILES,PLK1 inh,IL1B cytotox,Pyk2 oligo antag,Plk1 PBD FP,IL1B NFkB inh,NFkB transloc pot
Cc1c(C(=O)Nc2ccccc2C(=O)N2CCOCC2)cccc1[N+](=O)[O-],/,/,.,/,/,/
CCCCCc1ccc(-c2ccc(=O)[nH]n2)cc1,.,.,.,.,.,?
Cn1c(=O)c2c(nc(NCc3ccc4c(c3)OCO4)n2Cc2ccc(F)cc2)n(C)c1=O,.,.,.,.,44.3,.
COCCN(C(=O)CSc1nnc(Nc2ccccc2F)s1)c1c(N)n(Cc2ccccc2)c(=O)[nH]c1=O,.,.,.,.,.,.
COc1ccc([N+](=O)[O-])cc1COc1ccc2c(-c3ccccc3)cc(=O)oc2c1,.,70.0,.,.,.,.
FC(F)C(F)(F)C(F)(F)C(F)(F)c1cc(-c2ccccc2)n[nH]1,/,/,-3.4,/,/,/
O=C(Cn1nc(Cc2cccnc2)c2ccccc2c1=O)NCCCN1CCCC1=O,.,.,/,.,.,.
COc1ccc(-n2c(Cc3cccn3C)nnc2SCC(=O)Nc2ccc(C(C)=O)cc2)cc1,.,.,/,.,.,.
Cc1nc2nc(NCc3cccs3)nn2c(C)c1Cl,.,.,.,.,.,.
N#Cc1ccc(CSc2nnc(-c3cnccn3)o2)cc1,.,.,.,.,.,.
COc1cccc(N2CCN(c3c4c(nc5ncnn35)CCC4)CC2)c1,.,.,.,.,30,.
CC1CCCCC1NC(=O)COC(=O)c1ccc(N(C)C)cc1 (configuration not stated),.,.,-3.14,.,.,.
CCOC(=O)/C=C(\C)Sc1cc(=O)oc2ccccc12,.,.,.,.,.,.
Cc1cccc(C(=O)CC(=O)c2cc(Cl)ccc2O)c1,.,.,.,.,.,.
COC(=O)c1cc(NCc2ccc3c(c2)OCO3)ccc1N1CCOCC1,.,.,.,.,.,.
O/N=C1/CCCSc2ccccc21,.,.,.,.,.,48
CC(C)Sc1nnc(-c2c[nH]c3ccccc23)n1C,63.6,/,/,.,/,/
CCC1CCCCN1C(=O)CSc1nnc(-c2ccc(Cl)cc2)o1 (configuration not stated),.,.,/,.,.,.
CC1(C)CC(=O)C=C(Nc2ccc(C(=O)O)cc2)C1,.,.,.,.,.,.
C#CCn1c(S(=O)(=O)Cc2ccc(C)cc2)nc(-c2ccccc2)c1-c1ccccc1,.,.,-3.38,.,.,.
CC(NC(=O)c1cccs1)c1n[nH]c(=S)n1C (configuration not stated),/,/,.,/,/,/
Cc1ccc(N2C(=O)CC(Sc3nc4ccccc4o3)C2=O)cc1Cl (configuration not stated),.,.,.,.,.,.
COc1ccc(-n2c(Cc3cccn3C)nnc2SCC(=O)NCC2CCCO2)cc1 (configuration not stated),.,.,/,.,37,.
COC(=O)c1ccc(NC(=O)c2sc3nc(-c4ccccc4)cn3c2C)cc1,.,.,-3.8,.,.,.
Nc1cc2c(cc1C(=O)c1ccc(Cl)cc1)OCCO2,.,.,.,.,.,.
O=S(=O)(c1ccc(Oc2ccc(Br)cc2F)nc1)N1CCCCC1,.,.,.,.,40.3,.
CCOC(=O)C1CCN(C(=O)CN(c2ccc(OC)cc2)S(=O)(=O)c2c(C)noc2C)CC1,.,.,/,.,.,.
COC(=O)CSc1cc(C)nc2ccc(OC)cc12,.,.,.,.,.,.
O=C(NC1CCCC1)C1C2C=CC(C2)C1C(=O)N1CCOCC1 (configuration not stated),.,82.9,.,.,.,.

# Source: PubChem
